Screening results as filed in PubChem BioAssay.
M1 PAM parental = nonselective calcium activators in parental CHO-K1 cells, primary screen, counter-screen for M1 PAM project, cell-based, Fluo-8 calcium fluorescence, full deck, 1536-well | ATP EC20; 0% at ATP EC20, 100% at ATP max | activation, % at 3 µM | 0.02% of 360,000 active | AID 602247, 2012;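 active = activation above the run cutoff, the mean activation of all test compounds plus 3 SD, cut at about 40% in these data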;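 note: peak over basal fluorescence ratio in a 140 s read after ATP addition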
CHRM1 antagonist = human M1 muscarinic receptor antagonists, primary screen, CHO-K1 cells, Fluo-8 calcium fluorescence, 1536-well. Muscarinic acetylcholine receptor M1 (Homo sapiens), P11229. CHO-K1 hM1, ACh EC80 antagonist. inhibition, % at 3 µM. 1.3% of 360,000 active;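 active = percent inhibition above its own plate's cutoff, namely the mean of that plate's compound wells plus 3 SD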;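 note: peak over basal fluorescence ratio during 140 s after agonist addition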
Target sequence (P11229 whole entry, looked up): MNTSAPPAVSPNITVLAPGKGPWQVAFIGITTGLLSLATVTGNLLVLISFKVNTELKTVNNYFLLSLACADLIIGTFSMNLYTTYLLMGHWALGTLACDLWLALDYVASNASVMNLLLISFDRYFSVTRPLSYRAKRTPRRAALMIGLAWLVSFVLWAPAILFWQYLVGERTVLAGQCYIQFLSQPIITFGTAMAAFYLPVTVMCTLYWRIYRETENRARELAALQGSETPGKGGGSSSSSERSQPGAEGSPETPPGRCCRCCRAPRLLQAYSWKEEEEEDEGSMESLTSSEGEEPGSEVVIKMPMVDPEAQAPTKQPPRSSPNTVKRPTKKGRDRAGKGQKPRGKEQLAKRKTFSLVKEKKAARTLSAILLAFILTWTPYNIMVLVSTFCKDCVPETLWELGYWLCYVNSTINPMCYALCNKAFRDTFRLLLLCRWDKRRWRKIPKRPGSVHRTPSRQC
CHRM1 PAM = human M1 muscarinic receptor positive allosteric modulators, primary screen, CHO-K1 cells, Fluo-8 calcium fluorescence, 1536-well; 0.088% of 360,000 active; Muscarinic acetylcholine receptor M1 (Homo sapiens), P11229; CHO-K1 hM1, ACh EC20; 0% = ACh EC20, 100% = maximal ACh; AID 588819, 2011; activation, % at 3 µM; in the data active = activation above about 19%, passing the limit was not always enough
CHO-K1 Ca antag = M1 antagonist counterscreen hit in parental CHO-K1 cells; 0.6% of 360,000 active; inhibition, % at 3 µM; ATP-induced calcium, Fluo-8 fluorescence;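 active = inhibition above a per-plate cutoff, the plate's mean sample inhibition plus 3 SD, cut at about 24% in these data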
CHO-K1 Ca ag = counter-screen for M1 agonists: effect in parental CHO-K1 cells. activation, % at 3 µM. Fluo-8 calcium fluorescence; scaled to maximal ATP response, vehicle zero. 0.48% of 360,000 active; in the data active = activation above about 15%;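 note: untransfected CHO-K1 host cells lacking M1 receptor as counterscreen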
M1 ag = human M1 muscarinic receptor agonists, primary screen, Fluo-8 calcium fluorescence, CHO-K1 cells, HTS | 0.33% of 360,000 active | activation, % at 3 µM | Muscarinic acetylcholine receptor M1 (Homo sapiens), P11229 | CHO-K1 hM1, agonist mode; 0% DMSO, 100% acetylcholine EC100 | AID 588814, 2011;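 active = activation above the run's mean compound activation plus 3 SD, cut at about 16% in these data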;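 note: peak over basal fluorescence ratio within a 140 s kinetic read after compound addition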
Each line names hits and unclear results; the compound was inactive in the other large screens. This is a sample that favours compounds with a hit; in the whole collection about 2.4% have one here.

CC(C)[C@H]1COCCS(=O)(=O)N1Cc1ccccc1	none
COc1cccc(C(=O)c2c(C)c(CCC#N)n3ccccc23)c1	CHO-K1 Ca ag 25.1
CC1Cc2ccccc2N1C(=O)CN1CCC(n2nnc3cc(C(F)(F)F)ccc32)CC1 (stereo not drawn)	none
Cc1ccc(C)c(N2CCN(C(=O)CCS(=O)(=O)c3ccc4c(c3)NC(=O)CO4)CC2)c1	CHO-K1 Ca ag 17
Cc1c(NC(=O)c2ccc(S(=O)(=O)Nc3ccccc3F)cc2)c(=O)n(-c2ccccc2)n1C	CHRM1 antagonist 35
O=C(CN1C(=O)NC2(CCCC2)C1=O)Nc1ccc(F)c(Cl)c1	none
COc1ccc(Nc2nc(Cl)c(C=O)s2)cc1	CHRM1 antagonist 37
O=C1CCCN1c1ccc(S(=O)(=O)NCCOc2ccccc2)cc1	none
Cc1ccc(/C=C/c2onc(C)c2S(=O)(=O)N2CCC(C(=O)N3CCCCC3)CC2)cc1	none
Cc1ccc(C(=O)Nc2cc(C)nn2CCC#N)cc1	none
CCOC(=O)c1cnc(-n2[nH]c(C)c(Cc3ccccc3)c2=O)[nH]c1=O	none
COc1ccc(CCNc2ncnc3sc(C)cc23)cc1OC	CHRM1 antagonist 41.0, CHO-K1 Ca antag 32.1
O=C(CCCn1c(=S)[nH]c2cc3c(cc2c1=O)OCO3)NCc1ccccc1Cl	none
ClN=C1C=CC=CC1=NCl	CHO-K1 Ca antag 34.5
O=C(Nc1ccccc1Cl)Nc1ccccc1Cl	none
Cc1ccc(S(=O)(=O)Nc2cc(=O)[nH]c(SCc3ccc(Cl)cc3)n2)cc1	M1 ag 39
CCOC(=O)C1(Cc2ccccc2)CCCN(C(=O)c2cnn(CC)c2)C1 (stereo not drawn)	CHO-K1 Ca antag 29
Cc1ccc(C2(C)NC(=O)N(CC(=O)NC3CCCCC3)C2=O)cc1 (stereo not drawn)	none
COc1ccc(Cl)cc1NC(=O)NC(C)c1ccncc1 (stereo not drawn)	CHO-K1 Ca antag 29
CC1CCCCN1CCCNC(=O)C1CCN(c2nc3ccccc3o2)CC1 (stereo not drawn)	CHRM1 antagonist 78
Cc1ccc(NC(=O)c2cc([N+](=O)[O-])ccc2N2CCOCC2)cc1C	none
CCOC(=O)N1C2=NC(C(=O)OC)=C(C(=O)OC)[C@@H]3N(C)c4ccccc4[C@]23C[C@H]1C(=O)OC	none
CCCCCC(=O)Nc1ccc(N2CCN(CC)CC2)c(Cl)c1	CHRM1 antagonist 69
Cc1ccc(OCCN2CCN(c3ncnc4sc(C)c(C)c34)CC2)cc1	CHRM1 antagonist 17
Cc1ccccc1OCCn1cc(C(=O)C(=O)N2CCOCC2)c2ccccc21	CHO-K1 Ca ag 23
COc1cccc(S(=O)(=O)Nc2ccc(C(=O)Nc3ccncc3)cc2)c1	none
COc1ccccc1OCCNC(=O)CCC(=O)N1CCOCC1	none
Cc1ccccc1C(=O)c1cccn1CC(=O)NCCCc1ccccc1	none
CCC[N+](CC#CCO)(CC#Cc1ccccc1)CCC	none
O=[N+]([O-])c1ccc(NC(=S)NCc2ccncc2)cc1	none
CCC(=O)N(c1nnc(SC(C)C(=O)Nc2ccc(N3CCOCC3)cc2)s1)C1CC1 (stereo not drawn)	none
COc1cccc(-c2ccc(NC(=O)C3CCCN(Cc4cccc(C)n4)C3)cc2)c1 (stereo not drawn)	CHRM1 antagonist 53.0
COc1ccc(NS(=O)(=O)c2ccc(C(=O)N3CCCCCC3)cc2)cc1	CHO-K1 Ca ag 18, M1 ag 23
COC(=O)c1cccc(NC(=O)Nc2ccc(Cl)c(Cl)c2)c1	CHRM1 antagonist 43, CHO-K1 Ca ag 16
CC1CN(C(=O)COC(=O)/C=C/c2ccccc2)CC(C)O1 (stereo not drawn)	CHRM1 antagonist 29
COC(=O)c1sc(S(=O)(=O)N2CCCCC2)c(C(=O)OC)c1C	CHRM1 antagonist 21
O=C1NC[C@@H](CCCCN2CCN(CCc3ccccc3)C(=O)C2=O)N(CC2CCCCC2)C1=O	none (no result: CHRM1 antagonist, CHRM1 PAM, M1 ag)
O=C(C[n+]1cccc(C(=O)N/N=C/c2cccc([N+](=O)[O-])c2)c1)c1ccccc1	none
O=C(COC(=O)CCC(=O)c1cccs1)Nc1ccc(F)c(F)c1F	none
CC1C(c2ccccc2)OCCN1C(=S)NC(=O)c1ccccc1 (stereo not drawn)	none
CC(C)/C=C1\CC/C(=C\c2ccc(N(C)C)cc2)C1=O	CHRM1 antagonist 46, CHO-K1 Ca antag 29, CHO-K1 Ca ag 29, M1 ag 52
Cc1ccc(Sc2c([N+](=O)[O-])c(C)nn2C)cc1	CHRM1 antagonist 87.9
Nc1ccc2c3c(cccc13)-c1ccccc1-2	CHRM1 antagonist 42, CHO-K1 Ca antag 38, CHO-K1 Ca ag 35, M1 ag 37
Cc1ccc(NC(=C(C#N)C#N)c2ccccc2)cc1	none
CCOC(=O)c1ccc(NC(=S)NCCc2ccccc2F)cc1	CHRM1 antagonist 61.1, CHO-K1 Ca antag 24.6, CHO-K1 Ca ag 15.4
CCN(CC)CCOC(=O)C1(c2ccc(OC)c(OC)c2)CCCC1	CHRM1 antagonist 77.4
C[C@H](CO)N1C[C@H](C)[C@@H](CN(C)S(=O)(=O)c2ccccc2)Oc2ccc(NC(=O)Nc3ccc(C(F)(F)F)cc3)cc2C1=O	none
Cc1nnc(NC(=O)C2c3ccccc3Oc3ccccc32)s1	none
CC(C)Nc1nc(NC(C)C)nc(NS(=O)(=O)c2ccc(N)cc2)n1	none
CCN1CCN(c2ccc(NC(=O)c3ccccc3F)cc2Cl)CC1	CHRM1 antagonist 84
CCOCCC(=O)Nc1ccc2c(c1)c(=O)n(C)n2Cc1cccc(C(F)(F)F)c1	CHRM1 PAM 32
COc1cc(Cl)cc2c1Sc1ccccc1/C2=C/CCN(C)C	CHRM1 antagonist 68
CCOC(=O)c1c(-c2ccccc2)nnn1-c1nc(OCC)nc(N2CCCCC2)n1	CHO-K1 Ca antag 54
Cc1nn(CC(=O)NCCN2CCCCCC2)c(=O)c2nn(-c3ccccc3)c(C)c12	none
